According to PubChem BioAssay (NCATS):
Several values for one entry are separate records, joined by “and”; a condition that tells them apart may be missing. Equal entries are not always repeated. Inconclusive results are not listed. Activity calls are given as the source filed them. Unless noted, the call rests on the fitted dose curve.

Assays:
[1] = Cell Viability - HepG2 (AID 433); details: qHTS;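 further: potency means the concentration at half of the fitted maximal effect; cells exposed to compound for 40 hours; potency for ATP loss meaning cytotoxicity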
Summary of the method: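 HepG2 cells, 1500 per well, treated 40 hr at 37 °C in complete medium; viability from intracellular ATP by CellTiter-Glo luminescence. Normalized to DMSO and 100 uM tamoxifen; AC50 from Hill fit of qHTS concentration-response.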

[2] = Cell Viability - MRC5 (AID 434); details: MRC5 lung fibroblast viability, qHTS;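 further: potency means the concentration at half of the fitted maximal effect; cells exposed to compound for 40 hours at 37 °C; potency reflects cytotoxicity seen as loss of intracellular ATP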
Summary of the method: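 AC50 values come from Hill-equation fits of intracellular ATP loss, measured by CellTiter-Glo luminescence. Normal lung fibroblasts (MRC5) had 40 hr compound treatment at 37 C, normalized between DMSO and 100 uM tamoxifen.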

[3] = Cell Viability - NIH 3T3 (AID 541; active means well fitted curve in the direction sought with a large enough effect; an effect the other way counts as inactive or inconclusive;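 further: cells exposed to compound for 40 hours; plate controls were DMSO alone for no effect and tamoxifen positive control for full effect; nearly all actives have a fitted effect of over 25% in size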); details: NIH 3T3 cell viability, qHTS; activity change, negative = cytotoxicity: at 92.2 µM (top of the series)
Summary of the method: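 Cells seeded at 1000/well, rested 5 hr at 37 °C, then dosed and incubated 40 hr at 37 °C. CellTiter-Glo added, 20 min room temperature, luminescence read. AC50 by Hill fit.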

[4] = MultiTox-Fluor Cytotoxicity Assay - LYMP1-002 - Dead Cells (AID 960; active means well fitted curve in the direction sought with a large enough effect; an effect the other way counts as inactive or inconclusive;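 further: 0% = DMSO and 100% = tetraoctylammonium bromide; nearly all actives have a fitted effect of over 60% in size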); details: LYMP1-002 lymphoblastoid cells, dead-cell protease fluorescence; series mostly up to 46.1 µM
Summary of the method: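 Cells were plated, rested 5 hr, then treated with compound dilution series for 16 hr at 37 C. After adding substrate reagent and 60 min at room temperature, dead-cell protease fluorescence gave concentration-response curves fitted by the Hill equation.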

[5] = target: Estrogen receptor (Homo sapiens) (UniProt P03372); assay: qHTS assay for small molecule agonists of estrogen receptor alpha signaling (AID 588514); details: ER-alpha-UAS-bla HEK293, beta-lactamase ratio, 18 h; series mostly up to 76.8 µM;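 further: 0% = vehicle only and 100% = reference agonist; nearly all actives have a fitted effect of over 70% in size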
Summary of the method: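 Efficacy is expressed against 20 nM 17-beta-estradiol (100%) and DMSO basal (0%); EC50 from Hill equation. Assay: beta-lactamase reporter in ER-alpha-UAS-bla HEK 293 cells, 18 h compound incubation, CCF4 detection.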

[6] = target: Glucocorticoid receptor (Homo sapiens) (UniProt P04150); assay: qHTS assay for small molecule agonists of glucocorticoid receptor signaling (AID 588532; active means well fitted curve in the direction sought with a large enough effect in the signal ratio, with a control signal flat; the % refers to the signal ratio;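 further: 100% = dexamethasone at 0.1 µM and 0% = DMSO only wells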); details: HeLa MMTV-bla, beta-lactamase ratio, agonist, 18 h; stronger effect = higher value; percent of dexamethasone control, DMSO zero
Summary of the method: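 Using MMTV-bla HeLa cells in medium with 1% stripped FBS and 25 mM HEPES, compounds were titrated and incubated overnight-length (18 h). Beta-lactamase cleavage of CCF4 was quantified by dual-emission fluorescence.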

[7] = target: Glucocorticoid receptor (Homo sapiens) (UniProt P04150); assay: qHTS assay for small molecule antagonists of glucocorticoid receptor signaling (AID 588533; active means well fitted inhibition curve with a large enough effect in the signal ratio, with a control signal flat, not every such curve was filed as active; the % refers to the signal ratio;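 further: cells stimulated with 2 nM dexamethasone as agonist; on the % scale 0 is the no-effect control and ±100 the full control effect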); details: HeLa MMTV-bla, GRE beta-lactamase ratio, antagonist mode, 18 h; series mostly up to 76.8 µM
Summary of the method: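 Antagonist-mode qHTS: compound titrations added to GRE-bla HeLa cells, then dexamethasone 2 nM final; 18 h, 37 C. CCF4 FRET fluorescence normalized to dexamethasone and DMSO; IC50 from Hill fit.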

[8] = qHTS assay for small molecule antagonists of peroxisome proliferator-activated receptor delta signaling (AID 588535; active means well fitted inhibition curve with a large enough effect in the signal ratio, with a control signal flat, not every such curve was filed as active; the % refers to the signal ratio;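 on max response: cells co-treated with a PPAR-delta agonist as stimulator during compound exposure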); details: HEK293T PPARd-UAS-bla, beta-lactamase FRET ratio, 18 h; 460 nm channel
Summary of the method: (§1)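 Titrations were run on PPAR-delta-UAS-bla HEK293T cells in charcoal/dextran-stripped serum, incubated 18 h at 37 C. CCF4 fluorescence (460/530 nm) after 2 h RT; Hill equation yields IC50 and maximal response.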

[9] = target: Peroxisome proliferator-activated receptor delta (Homo sapiens) (UniProt Q03181); assay: as above; details: HEK293T PPARd-UAS-bla, beta-lactamase FRET ratio, 18 h; series mostly up to 76.7 µM
Summary of the method: as §1

[10] = target: Peroxisome proliferator-activated receptor gamma (Homo sapiens) (UniProt P37231); assay: qHTS assay for small molecule agonists of peroxisome proliferator-activated receptor gamma signaling (AID 588536; active means well fitted curve in the direction sought with a large enough effect in the signal ratio, with a control signal flat, not every such curve was filed as active; the % refers to the signal ratio;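 further: 0% = DMSO basal wells and 100% = rosiglitazone at 2 µM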); details: HEK293 PPARg-UAS-bla, beta-lactamase ratio, 16 h, percent of rosiglitazone response, DMSO as zero; series mostly up to 76.7 µM
Summary of the method: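 Compound treatment: 16 h, 37 C, HEK293 GeneBLAzer cells. Detection: CCF4, 2 h RT. Values: Hill-fit EC50, efficacy as % of 2 uM rosiglitazone.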

[11] = target: Peroxisome proliferator-activated receptor gamma (Homo sapiens) (UniProt P37231); assay: qHTS assay for small molecule antagonists of peroxisome proliferator-activated receptor gamma signaling (AID 588537; active means well fitted inhibition curve with a large enough effect in the signal ratio, with a control signal flat, not every such curve was filed as active; the % refers to the signal ratio;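 further: reporter cells co-stimulated with 50 nM rosiglitazone agonist during compound treatment; % of control where 0% means no effect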); details: HEK293 PPARg-UAS-bla, beta-lactamase ratio, antagonist mode; series mostly up to 76.8 µM
Summary of the method: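 Antagonist-mode β-lactamase reporter screen run as a titration series. HEK293 PPARγ-UAS-bla cells are stimulated with rosiglitazone (50 nM final) for 16 h, then CCF4 is read at 460/530 nm. Data are scaled between DMSO and rosiglitazone and fitted to the Hill equation.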

[12] = target: Vitamin D3 receptor (Homo sapiens) (UniProt P11473); assay: qHTS assay for small molecule antagonists of vitamin D receptor signaling (AID 588541); details: HEK293T VDR-UAS-bla, beta-lactamase ratio, antagonist mode; series mostly up to 76.7 µM;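 further: receptor activated by calcitriol during compound treatment; on the % scale 0 is the no-effect control and ±100 the full control effect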
Summary of the method: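 Antagonist-mode beta-lactamase reporter assay: HEK293T VDR-UAS-bla cells were exposed to titrated compound alongside 1-alpha,25-dihydroxyvitamin D3 at 3 nM final for 16 h. Values were normalized to the 50 nM agonist control and DMSO basal, with IC50 and efficacy from Hill equation fits.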

[13] = target: Vitamin D3 receptor (Homo sapiens) (UniProt P11473); assay: qHTS assay for small molecule agonists of vitamin D receptor signaling (AID 588543); details: HEK293T VDR-UAS-bla, beta-lactamase ratio, 16 h; series mostly up to 76.8 µM;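 further: 0% = DMSO basal and 100% = reference agonist control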
Summary of the method: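 VDR-UAS-bla HEK293T cells, 2000/well, 2% charcoal-stripped FBS; compound titration 16 h at 37 C; CCF4 beta-lactamase ratio read. Normalized to 50 nM 1-alpha,25-dihydroxyvitamin D3 (100%) and DMSO; Hill fit gives EC50, efficacy.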

[14] = qHTS assay for small molecule activators of the nuclear factor-kappa B (NF-kB) signaling pathway (AID 651749; active means well fitted activation curve with a large enough effect in the signal ratio; the % refers to the signal ratio; further: % of control where 0% means no effect); details: NF-kB-bla ME-180 cells, beta-lactamase FRET ratio, 16 h; stronger effect = higher value
Summary of the method: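 Activation measured after 16 hr compound treatment at 37C, 5% CO2, of 2,000 ME-180 cells/well stably expressing an NF-kB response element–driven beta-lactamase reporter, via FRET-disruption fluorescence.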

[15] = qHTS assay to identify small molecules that stimulate interleukin-8 (IL-8) secretion (AID 651758; active means well fitted activation curve with a large enough effect in the signal ratio; the % refers to the signal ratio; further: 0% is about no effect); details: HTRF ratio (665/615); series mostly up to 92.2 µM
Summary of the method: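 Secreted IL-8 measured homogeneously by TR-FRET (two labelled anti-IL-8 antibodies, 1-3 h at room temperature) after a 16 h, 37 C compound treatment of THP-1 cells at 2000 cells/well.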

[16] = qHTS assay for small molecule antagonists of the retinoid-related orphan receptor gamma (ROR-gamma) signaling pathway - cell viability counter screen (AID 720652; active means well fitted curve in the direction sought with a large enough effect in the repeat runs; an effect the other way counts as inactive or inconclusive;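 further: CHO reporter cells with doxycycline-induced ROR-gamma expression; compound exposure lasted 16 hr before ATP read; on the % scale 0 is the no-effect control and ±100 the full control effect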); details: RORgamma reporter cell line viability counter screen; series mostly up to 92.2 µM
Summary of the method: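 Steps: seed CHO cells bearing TET-inducible ROR and ROR response element-luciferase; rest 5 hr at 37 C; add compound, then doxycycline; incubate 16 hr; add CellTiter-Glo and read luminescence as ATP-based viability.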

[17] = target: Mitogen-activated protein kinase 10 (Mus musculus) (UniProt Q61831); assay: JNK3 AlphaScreen Assay (AID 530; active means well fitted curve in either direction with a large enough effect, not every such curve was filed as active;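 further: kinase came from lysate of stimulated human HepG2 cells; signal reports phosphorylation of biotinylated GST-cJun 1-79 at Ser73 with 10 µM ATP; on the % scale 0 is the no-effect control and ±100 the full control effect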); details: JNK3 lysate, c-Jun phosphorylation; series mostly up to 57.1 µM
Summary of the method: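 qHTS titrations with 15 min compound pre-incubation before adding ATP (10 uM final). Read-out: AlphaScreen of Ser73-phosphorylated biotin-GST-cJun using HepG2 lysate JNK3 activated by IL-1β and TNFα.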

[18] = Cell Viability - LYMP2-001 (AID 921; active means well fitted curve in the direction sought with a large enough effect; an effect the other way counts as inactive or inconclusive;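 further: cells exposed to compound for 24 h at 37 °C; 0% = DMSO only and full inhibition = tetraoctylammonium bromide control wells; nearly all actives have a fitted effect of over 70% in size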); details: LYMP2-001 lymphoblastoid cell viability; series mostly up to 92.2 µM
Summary of the method: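 Human lymphoblastoid LYMP2-001 cells, 2500 per well, in complete medium, treated 24 h at 37 C. Viability from cellular ATP by CellTiter-Glo luminescence; AC50 from Hill-equation fits of qHTS concentration-response.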

[19] = target: Thyroid hormone receptor beta (Homo sapiens) (UniProt P10828); assay: qHTS assay for small molecule antagonists of thyroid hormone receptor beta signaling (AID 588547; active means well fitted inhibition curve with a large enough effect in the signal ratio, with a control signal flat, not every such curve was filed as active; the % refers to the signal ratio); details: TR-UAS-bla HEK293, beta-lactamase ratio, antagonist mode, 18 h
Summary of the method: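 Inhibition of T3-driven (0.4nM final) beta-lactamase reporter activity was measured over 0.59 nM to 92 uM compound after 18 h at 37 C. The cells were GripTite HEK293 TR-UAS-bla in charcoal/dextran-stripped serum, with CCF4 ratio read-out and IC50 from Hill fits.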

Chain of Vitamin D3 receptor (Homo sapiens) (P11473 whole entry, looked up): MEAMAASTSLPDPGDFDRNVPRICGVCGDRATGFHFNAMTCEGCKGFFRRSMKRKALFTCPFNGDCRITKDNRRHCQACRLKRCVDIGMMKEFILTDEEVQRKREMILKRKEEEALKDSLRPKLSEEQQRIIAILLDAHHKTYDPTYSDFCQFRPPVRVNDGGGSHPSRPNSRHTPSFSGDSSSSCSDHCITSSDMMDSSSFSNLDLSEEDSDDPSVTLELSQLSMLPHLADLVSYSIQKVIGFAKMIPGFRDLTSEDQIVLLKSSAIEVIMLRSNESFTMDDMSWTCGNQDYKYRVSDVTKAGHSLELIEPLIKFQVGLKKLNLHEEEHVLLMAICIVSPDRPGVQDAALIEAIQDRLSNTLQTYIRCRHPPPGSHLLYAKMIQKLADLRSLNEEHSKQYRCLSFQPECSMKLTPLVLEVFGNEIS
Chain of Estrogen receptor (Homo sapiens) (P03372 whole entry, looked up): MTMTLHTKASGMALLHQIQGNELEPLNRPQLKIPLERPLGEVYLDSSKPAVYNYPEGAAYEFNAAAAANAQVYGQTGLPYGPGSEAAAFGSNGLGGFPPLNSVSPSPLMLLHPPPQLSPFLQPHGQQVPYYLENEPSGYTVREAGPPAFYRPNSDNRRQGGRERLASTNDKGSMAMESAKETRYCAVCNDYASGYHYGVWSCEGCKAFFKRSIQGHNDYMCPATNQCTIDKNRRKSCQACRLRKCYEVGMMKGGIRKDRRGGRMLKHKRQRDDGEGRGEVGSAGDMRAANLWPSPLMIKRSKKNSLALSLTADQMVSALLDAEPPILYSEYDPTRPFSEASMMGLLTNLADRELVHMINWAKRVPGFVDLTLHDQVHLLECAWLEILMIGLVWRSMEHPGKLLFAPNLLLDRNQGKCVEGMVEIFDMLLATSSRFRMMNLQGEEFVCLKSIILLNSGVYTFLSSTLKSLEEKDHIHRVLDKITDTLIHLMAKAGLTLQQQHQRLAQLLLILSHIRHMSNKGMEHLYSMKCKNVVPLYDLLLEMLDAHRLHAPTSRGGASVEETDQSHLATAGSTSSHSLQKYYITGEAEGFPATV
Chain of Peroxisome proliferator-activated receptor gamma (Homo sapiens) (P37231 whole entry, looked up): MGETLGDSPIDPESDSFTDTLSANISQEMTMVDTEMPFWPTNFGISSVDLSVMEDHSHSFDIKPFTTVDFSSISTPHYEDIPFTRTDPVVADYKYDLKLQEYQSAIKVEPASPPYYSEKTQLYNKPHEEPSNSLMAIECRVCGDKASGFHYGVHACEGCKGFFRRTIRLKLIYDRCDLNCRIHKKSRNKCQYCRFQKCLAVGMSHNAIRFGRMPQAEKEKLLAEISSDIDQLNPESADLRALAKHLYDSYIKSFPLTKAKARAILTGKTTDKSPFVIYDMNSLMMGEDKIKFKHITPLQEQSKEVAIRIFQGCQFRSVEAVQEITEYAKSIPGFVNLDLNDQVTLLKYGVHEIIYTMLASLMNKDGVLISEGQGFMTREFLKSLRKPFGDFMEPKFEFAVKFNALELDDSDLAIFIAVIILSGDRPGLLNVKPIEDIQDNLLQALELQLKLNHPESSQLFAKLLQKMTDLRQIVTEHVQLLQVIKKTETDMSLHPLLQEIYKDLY
Chain of Glucocorticoid receptor (Homo sapiens) (P04150 whole entry, looked up): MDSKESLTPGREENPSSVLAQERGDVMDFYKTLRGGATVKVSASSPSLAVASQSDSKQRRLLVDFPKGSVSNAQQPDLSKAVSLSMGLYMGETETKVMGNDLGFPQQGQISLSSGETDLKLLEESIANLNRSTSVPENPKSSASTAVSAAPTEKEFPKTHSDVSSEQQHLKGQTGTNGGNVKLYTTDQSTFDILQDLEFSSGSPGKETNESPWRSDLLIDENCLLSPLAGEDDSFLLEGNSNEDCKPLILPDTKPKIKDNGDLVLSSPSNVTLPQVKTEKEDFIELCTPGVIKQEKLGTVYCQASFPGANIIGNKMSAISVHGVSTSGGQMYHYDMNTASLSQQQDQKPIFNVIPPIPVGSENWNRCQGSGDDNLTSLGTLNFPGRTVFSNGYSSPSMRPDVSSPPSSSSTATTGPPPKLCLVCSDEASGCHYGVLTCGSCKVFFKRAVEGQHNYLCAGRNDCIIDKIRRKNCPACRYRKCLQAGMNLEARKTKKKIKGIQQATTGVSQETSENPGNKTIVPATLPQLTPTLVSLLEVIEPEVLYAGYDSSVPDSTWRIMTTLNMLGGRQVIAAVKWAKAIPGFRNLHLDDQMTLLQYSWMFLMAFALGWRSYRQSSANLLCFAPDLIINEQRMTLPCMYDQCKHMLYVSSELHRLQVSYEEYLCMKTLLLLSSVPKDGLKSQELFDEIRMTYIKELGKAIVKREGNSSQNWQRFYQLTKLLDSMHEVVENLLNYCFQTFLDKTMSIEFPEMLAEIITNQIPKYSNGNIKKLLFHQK
Chain of Thyroid hormone receptor beta (Homo sapiens) (P10828 whole entry, looked up): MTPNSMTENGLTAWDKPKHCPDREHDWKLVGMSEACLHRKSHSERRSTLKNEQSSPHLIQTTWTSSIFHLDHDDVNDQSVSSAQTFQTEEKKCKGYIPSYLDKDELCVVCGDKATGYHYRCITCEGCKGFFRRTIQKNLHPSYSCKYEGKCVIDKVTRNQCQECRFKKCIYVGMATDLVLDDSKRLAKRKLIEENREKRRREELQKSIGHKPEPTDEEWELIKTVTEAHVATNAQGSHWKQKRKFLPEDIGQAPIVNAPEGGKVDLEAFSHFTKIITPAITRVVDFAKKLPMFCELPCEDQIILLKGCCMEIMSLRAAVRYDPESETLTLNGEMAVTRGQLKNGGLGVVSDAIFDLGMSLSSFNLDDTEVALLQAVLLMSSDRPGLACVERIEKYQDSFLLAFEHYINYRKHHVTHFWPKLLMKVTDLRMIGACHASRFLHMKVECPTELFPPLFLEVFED
Chain of Peroxisome proliferator-activated receptor delta (Homo sapiens) (Q03181 whole entry, looked up): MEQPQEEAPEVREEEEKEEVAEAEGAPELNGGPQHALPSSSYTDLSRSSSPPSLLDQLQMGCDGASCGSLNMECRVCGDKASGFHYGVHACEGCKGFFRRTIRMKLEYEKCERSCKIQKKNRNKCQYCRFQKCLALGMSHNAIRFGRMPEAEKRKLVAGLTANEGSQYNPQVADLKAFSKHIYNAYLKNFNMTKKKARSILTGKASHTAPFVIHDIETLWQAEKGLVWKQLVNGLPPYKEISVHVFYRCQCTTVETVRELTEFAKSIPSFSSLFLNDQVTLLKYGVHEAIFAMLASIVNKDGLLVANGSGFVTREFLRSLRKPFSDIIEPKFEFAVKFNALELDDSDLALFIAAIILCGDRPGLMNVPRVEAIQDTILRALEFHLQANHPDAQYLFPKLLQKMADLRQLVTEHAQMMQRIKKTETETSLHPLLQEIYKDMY

OCC(Cl)CCl (stereo unspecified)
inactive: Potency [1] > 92 µM | Potency [2] > 92 µM | Potency [3] | Potency [4] | Potency [5] | activation [6] 11.4% | outcome [7] | outcome [9] | outcome [10] | Potency [11] | outcome [12] | outcome [13] | activation [14] 0.192% | Potency [15] | Potency [16]
-16%: max response [8]

CC(C)OS(C)(=O)=O
inactive: Potency [1] > 92 µM | Potency [2] > 92 µM | Potency [17] | Potency [3] | Potency [18] | Potency [5] | outcome [9] | outcome [10] | outcome [12] | activity change % (negative = inhibition) [19] 8.49% | Potency [15] | Potency [16]
-20%: max response [8]

Cl/C=C\Cl
inactive: Potency [1] > 92 µM | Potency [17] | Potency [18] | Potency [5] | activation [6] 16.7% | outcome [7] | outcome [9] | outcome [12] | outcome [13] | activity change % (negative = inhibition) [19] 0.348% | activation [14] 0.0953% | Potency [16]
-22.4%: max response [8]

CCCN(CCC)c1c([N+](=O)[O-])cc(C(F)(F)F)cc1[N+](=O)[O-]
inactive: Potency [1] > 92 µM | Potency [2] > 92 µM | Potency [18] | Potency [5] | outcome [9] | outcome [10] | Potency [11] | outcome [12] | outcome [13] | activity change % (negative = inhibition) [19] 9.18% and -4.26% | Potency [16]
0.867%: max response [8]

C=CCCC#N
inactive: Potency [1] > 92 µM | Potency [2] > 92 µM | Potency [18] | Potency [5] | activation [6] -1.36% | outcome [10] | outcome [12] | outcome [13] | activity change % (negative = inhibition) [19] 9.59% | activation [14] 0.189% | Potency [16]

ClC(Cl)(Cl)C(Cl)(Cl)Cl
inactive: Potency [1] > 92 µM | Potency [17] | Potency [3] | Potency [18] | Potency [5] | activation [6] 5.68% | outcome [7] | outcome [10] | Potency [11] | outcome [13] | activity change % (negative = inhibition) [19] 3.45% | activation [14] 0.631% | Potency [15] | Potency [16]

Cc1ccc(N)c(C)c1
14.7%: max response [8]
inactive: Potency [1] > 92 µM | Potency [17] | Potency [4] | activation [6] -0.661% | outcome [7] | outcome [9] | outcome [10] | Potency [11] | outcome [12] | outcome [13] | Potency [16]
